What is called inhibition is the drop in the measured response relative to a control, in per cent.

For six molecules, inhibition results are on record in ChEMBL document CHEMBL1961873, “Compounds: GSK PKIS; Assays: Nanosyn kinase panel” (2012).

Assay [1] deals with Proto-oncogene tyrosine-protein kinase receptor Ret (Homo sapiens), P07949 [Y791F]. The following applies: at 1 µM.
Assay [2] concerns the target Macrophage-stimulating protein receptor (Homo sapiens) (UniProt Q04912). The following applies: at 0.1 µM.
For assay [3] the target is unchanged. The note with it: at 1 µM.
In assay [4] the target is Proto-oncogene tyrosine-protein kinase ROS (Homo sapiens) (UniProt P08922). The note with it: at 0.1 µM.
Assay [5] has the same target. The note with it: at 1 µM.
Assay [6] concerns the target Proto-oncogene tyrosine-protein kinase Src (Homo sapiens) (UniProt P12931). The following applies: at 0.1 µM.
Assay [7] shares this target. The following applies: at 1 µM.
The target of assay [8] is Tyrosine-protein kinase Srms (Homo sapiens) (UniProt Q9H3Y6). The following applies: at 0.1 µM.
Assay [9] has the same target. The note with it: at 1 µM.
Assay [10] deals with Tyrosine-protein kinase SYK (Homo sapiens) (UniProt P43405). The note with it: at 0.1 µM.
Assay [11] has the same target. The note with it: at 1 µM.
Assay [12] concerns the target T1, Tyrosine-protein kinase Tec (Homo sapiens) (UniProt P42680).
T1 sequence (whole entry): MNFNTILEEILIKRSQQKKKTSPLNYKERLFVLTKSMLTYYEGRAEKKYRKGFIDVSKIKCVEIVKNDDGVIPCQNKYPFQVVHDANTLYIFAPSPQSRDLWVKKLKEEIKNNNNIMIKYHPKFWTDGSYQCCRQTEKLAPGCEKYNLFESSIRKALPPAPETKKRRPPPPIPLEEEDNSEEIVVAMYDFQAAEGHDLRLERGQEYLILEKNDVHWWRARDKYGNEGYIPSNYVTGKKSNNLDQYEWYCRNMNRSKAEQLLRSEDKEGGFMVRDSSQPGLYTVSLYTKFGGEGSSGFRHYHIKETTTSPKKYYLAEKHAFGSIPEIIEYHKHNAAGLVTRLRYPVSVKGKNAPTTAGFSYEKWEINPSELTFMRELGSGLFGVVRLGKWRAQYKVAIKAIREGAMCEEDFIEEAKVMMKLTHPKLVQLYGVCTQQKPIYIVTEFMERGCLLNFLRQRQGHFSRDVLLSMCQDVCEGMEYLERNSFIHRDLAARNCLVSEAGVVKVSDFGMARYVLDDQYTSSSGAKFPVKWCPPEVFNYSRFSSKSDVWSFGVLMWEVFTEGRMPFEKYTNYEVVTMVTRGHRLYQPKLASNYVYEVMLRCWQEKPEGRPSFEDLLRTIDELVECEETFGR
The following applies: at 0.1 µM.

For assay [13], the target named is T1, Tyrosine-protein kinase Tec (Homo sapiens). The note with it: at 1 µM.
In assay [14] the target is Angiopoietin-1 receptor (Homo sapiens) (UniProt Q02763). The note with it: at 0.1 µM.
For assay [15] the target is unchanged. The following applies: at 1 µM.
Assay [16] has as its target T2, Non-receptor tyrosine-protein kinase TNK1 (Homo sapiens) (UniProt Q13470).
T2 sequence (whole entry): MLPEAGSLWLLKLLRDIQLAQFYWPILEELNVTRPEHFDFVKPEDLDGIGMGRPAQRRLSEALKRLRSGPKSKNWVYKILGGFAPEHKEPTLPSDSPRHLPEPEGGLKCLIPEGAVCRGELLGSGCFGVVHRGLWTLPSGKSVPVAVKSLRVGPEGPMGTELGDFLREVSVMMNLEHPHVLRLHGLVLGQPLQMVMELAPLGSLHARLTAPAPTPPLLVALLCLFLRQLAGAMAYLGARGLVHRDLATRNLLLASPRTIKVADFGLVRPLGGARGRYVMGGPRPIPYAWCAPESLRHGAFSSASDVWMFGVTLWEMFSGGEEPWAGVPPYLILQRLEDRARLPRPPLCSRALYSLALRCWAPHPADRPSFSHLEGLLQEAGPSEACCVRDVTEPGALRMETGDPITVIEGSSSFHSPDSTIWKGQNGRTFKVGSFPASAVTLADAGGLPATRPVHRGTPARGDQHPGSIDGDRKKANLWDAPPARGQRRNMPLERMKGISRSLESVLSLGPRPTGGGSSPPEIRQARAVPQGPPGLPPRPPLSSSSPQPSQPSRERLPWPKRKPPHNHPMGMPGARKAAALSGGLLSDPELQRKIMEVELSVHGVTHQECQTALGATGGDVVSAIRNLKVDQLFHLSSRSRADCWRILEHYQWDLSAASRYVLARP
The note with it: at 0.1 µM.

The target of assay [17] is T2, Non-receptor tyrosine-protein kinase TNK1 (Homo sapiens). The following applies: at 1 µM.
In assay [18] the target is Activated CDC42 kinase 1 (Homo sapiens) (UniProt Q07912). The following applies: at 0.1 µM.
Sequence of Activated CDC42 kinase 1 (Homo sapiens) (Q07912 whole entry, looked up): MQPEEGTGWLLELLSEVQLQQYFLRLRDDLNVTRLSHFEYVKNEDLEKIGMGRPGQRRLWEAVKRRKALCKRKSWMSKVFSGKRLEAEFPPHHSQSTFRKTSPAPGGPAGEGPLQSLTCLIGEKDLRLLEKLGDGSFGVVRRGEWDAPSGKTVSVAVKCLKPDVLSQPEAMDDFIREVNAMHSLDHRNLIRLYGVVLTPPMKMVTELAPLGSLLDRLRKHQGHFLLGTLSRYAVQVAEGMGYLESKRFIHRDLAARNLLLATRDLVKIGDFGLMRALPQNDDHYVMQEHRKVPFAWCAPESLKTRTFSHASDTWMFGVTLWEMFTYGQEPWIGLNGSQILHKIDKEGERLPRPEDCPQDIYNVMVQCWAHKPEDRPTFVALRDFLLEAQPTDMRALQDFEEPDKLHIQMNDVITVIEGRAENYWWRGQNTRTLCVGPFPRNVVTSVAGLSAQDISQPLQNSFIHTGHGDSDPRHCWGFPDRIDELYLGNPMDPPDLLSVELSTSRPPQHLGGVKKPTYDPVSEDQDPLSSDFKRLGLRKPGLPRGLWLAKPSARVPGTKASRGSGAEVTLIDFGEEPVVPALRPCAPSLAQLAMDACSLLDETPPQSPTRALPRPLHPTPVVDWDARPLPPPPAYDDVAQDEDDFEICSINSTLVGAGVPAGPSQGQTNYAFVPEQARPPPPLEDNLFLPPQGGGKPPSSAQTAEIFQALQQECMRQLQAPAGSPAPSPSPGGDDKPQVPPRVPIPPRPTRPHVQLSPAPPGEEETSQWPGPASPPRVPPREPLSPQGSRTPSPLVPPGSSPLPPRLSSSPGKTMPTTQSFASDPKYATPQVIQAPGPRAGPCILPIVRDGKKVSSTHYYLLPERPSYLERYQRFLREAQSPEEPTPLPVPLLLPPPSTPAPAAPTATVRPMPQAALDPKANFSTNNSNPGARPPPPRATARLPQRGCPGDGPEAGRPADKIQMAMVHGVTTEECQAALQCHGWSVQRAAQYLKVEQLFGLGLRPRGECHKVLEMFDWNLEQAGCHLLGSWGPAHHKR
The target is the same in assay [19]. The note with it: at 1 µM.
The target in assay [20] is High affinity nerve growth factor receptor (Homo sapiens) (UniProt P04629). The note with it: at 0.1 µM.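 Also: each value is a mean of replicate percent inhibition readings against TRKA kinase.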
Sequence of High affinity nerve growth factor receptor (Homo sapiens) (P04629 33-796 limits assumed): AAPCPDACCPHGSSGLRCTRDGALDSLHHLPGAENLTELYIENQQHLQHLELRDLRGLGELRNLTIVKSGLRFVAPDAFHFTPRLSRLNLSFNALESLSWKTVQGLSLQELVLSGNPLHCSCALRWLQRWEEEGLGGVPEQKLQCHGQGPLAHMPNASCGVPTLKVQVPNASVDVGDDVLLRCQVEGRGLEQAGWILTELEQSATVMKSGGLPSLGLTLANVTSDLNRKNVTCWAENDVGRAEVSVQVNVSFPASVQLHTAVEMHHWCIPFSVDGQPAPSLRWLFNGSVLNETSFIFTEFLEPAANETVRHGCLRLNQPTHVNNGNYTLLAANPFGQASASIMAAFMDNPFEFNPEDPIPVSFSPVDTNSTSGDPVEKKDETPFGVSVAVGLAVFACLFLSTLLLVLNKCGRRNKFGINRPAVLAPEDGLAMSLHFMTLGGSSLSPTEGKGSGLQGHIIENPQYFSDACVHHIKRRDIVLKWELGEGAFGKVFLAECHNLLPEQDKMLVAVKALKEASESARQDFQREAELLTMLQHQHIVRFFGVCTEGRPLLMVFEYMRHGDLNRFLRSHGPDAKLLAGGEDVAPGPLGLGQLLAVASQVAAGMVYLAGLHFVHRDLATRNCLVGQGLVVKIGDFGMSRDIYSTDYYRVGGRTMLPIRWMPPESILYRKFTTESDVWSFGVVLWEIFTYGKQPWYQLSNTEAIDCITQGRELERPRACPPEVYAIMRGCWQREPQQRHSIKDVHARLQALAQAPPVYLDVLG

Sequence of Macrophage-stimulating protein receptor (Homo sapiens) (Q04912 25-304 limits assumed): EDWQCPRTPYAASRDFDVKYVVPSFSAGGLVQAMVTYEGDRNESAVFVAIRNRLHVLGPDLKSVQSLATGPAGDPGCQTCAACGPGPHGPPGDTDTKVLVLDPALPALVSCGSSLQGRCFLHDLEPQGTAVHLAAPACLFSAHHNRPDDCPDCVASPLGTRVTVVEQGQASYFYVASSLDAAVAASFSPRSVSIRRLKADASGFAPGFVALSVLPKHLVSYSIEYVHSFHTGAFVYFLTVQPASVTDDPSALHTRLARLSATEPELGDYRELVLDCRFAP
Sequence of Macrophage-stimulating protein receptor (Homo sapiens) (Q04912 310-1400 limits assumed): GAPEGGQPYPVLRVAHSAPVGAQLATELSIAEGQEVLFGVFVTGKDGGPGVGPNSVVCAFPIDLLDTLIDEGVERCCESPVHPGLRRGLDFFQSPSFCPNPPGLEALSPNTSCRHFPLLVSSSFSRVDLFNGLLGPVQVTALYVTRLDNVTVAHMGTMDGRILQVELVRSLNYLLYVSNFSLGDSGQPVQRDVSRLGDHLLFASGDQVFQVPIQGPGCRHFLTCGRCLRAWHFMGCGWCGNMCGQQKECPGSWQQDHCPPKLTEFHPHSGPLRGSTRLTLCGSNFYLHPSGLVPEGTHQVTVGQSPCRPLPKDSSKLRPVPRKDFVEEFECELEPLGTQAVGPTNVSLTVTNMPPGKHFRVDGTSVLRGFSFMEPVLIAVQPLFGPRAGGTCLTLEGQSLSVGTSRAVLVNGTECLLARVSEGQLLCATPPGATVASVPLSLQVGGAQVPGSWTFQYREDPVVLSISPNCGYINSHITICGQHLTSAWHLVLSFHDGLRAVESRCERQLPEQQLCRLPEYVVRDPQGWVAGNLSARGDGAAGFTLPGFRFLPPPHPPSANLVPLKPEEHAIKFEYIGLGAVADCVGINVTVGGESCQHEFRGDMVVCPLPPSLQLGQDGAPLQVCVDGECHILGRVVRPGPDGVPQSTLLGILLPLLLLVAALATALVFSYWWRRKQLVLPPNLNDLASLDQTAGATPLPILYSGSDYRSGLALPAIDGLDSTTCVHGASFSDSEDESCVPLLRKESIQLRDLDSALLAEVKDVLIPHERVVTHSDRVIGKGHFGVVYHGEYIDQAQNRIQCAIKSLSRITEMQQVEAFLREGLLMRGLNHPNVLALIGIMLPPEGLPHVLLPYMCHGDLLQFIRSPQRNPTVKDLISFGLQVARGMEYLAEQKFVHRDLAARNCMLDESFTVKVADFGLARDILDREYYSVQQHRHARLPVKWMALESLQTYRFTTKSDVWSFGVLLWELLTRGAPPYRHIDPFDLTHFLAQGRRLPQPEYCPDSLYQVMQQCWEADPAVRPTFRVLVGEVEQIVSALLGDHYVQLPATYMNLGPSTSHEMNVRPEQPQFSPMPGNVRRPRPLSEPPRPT
Sequence of Proto-oncogene tyrosine-protein kinase Src (Homo sapiens) (P12931 2-536 limits assumed): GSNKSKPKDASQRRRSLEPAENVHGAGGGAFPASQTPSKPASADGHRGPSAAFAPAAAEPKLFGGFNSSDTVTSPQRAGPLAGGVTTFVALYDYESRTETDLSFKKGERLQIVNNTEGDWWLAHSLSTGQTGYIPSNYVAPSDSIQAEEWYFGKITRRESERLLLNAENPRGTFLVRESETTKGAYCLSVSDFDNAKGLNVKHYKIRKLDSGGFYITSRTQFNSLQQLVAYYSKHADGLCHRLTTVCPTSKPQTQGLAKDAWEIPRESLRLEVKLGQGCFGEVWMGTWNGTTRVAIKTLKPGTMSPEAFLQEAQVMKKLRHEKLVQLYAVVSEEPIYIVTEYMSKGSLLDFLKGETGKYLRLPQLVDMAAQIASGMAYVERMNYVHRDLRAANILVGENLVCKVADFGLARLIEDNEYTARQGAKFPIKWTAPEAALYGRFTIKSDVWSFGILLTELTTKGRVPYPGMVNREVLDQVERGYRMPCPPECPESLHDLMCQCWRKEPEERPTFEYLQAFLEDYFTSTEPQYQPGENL
Sequence of Proto-oncogene tyrosine-protein kinase receptor Ret (Homo sapiens), P07949 [Y791F] (P07949 whole entry Y791F): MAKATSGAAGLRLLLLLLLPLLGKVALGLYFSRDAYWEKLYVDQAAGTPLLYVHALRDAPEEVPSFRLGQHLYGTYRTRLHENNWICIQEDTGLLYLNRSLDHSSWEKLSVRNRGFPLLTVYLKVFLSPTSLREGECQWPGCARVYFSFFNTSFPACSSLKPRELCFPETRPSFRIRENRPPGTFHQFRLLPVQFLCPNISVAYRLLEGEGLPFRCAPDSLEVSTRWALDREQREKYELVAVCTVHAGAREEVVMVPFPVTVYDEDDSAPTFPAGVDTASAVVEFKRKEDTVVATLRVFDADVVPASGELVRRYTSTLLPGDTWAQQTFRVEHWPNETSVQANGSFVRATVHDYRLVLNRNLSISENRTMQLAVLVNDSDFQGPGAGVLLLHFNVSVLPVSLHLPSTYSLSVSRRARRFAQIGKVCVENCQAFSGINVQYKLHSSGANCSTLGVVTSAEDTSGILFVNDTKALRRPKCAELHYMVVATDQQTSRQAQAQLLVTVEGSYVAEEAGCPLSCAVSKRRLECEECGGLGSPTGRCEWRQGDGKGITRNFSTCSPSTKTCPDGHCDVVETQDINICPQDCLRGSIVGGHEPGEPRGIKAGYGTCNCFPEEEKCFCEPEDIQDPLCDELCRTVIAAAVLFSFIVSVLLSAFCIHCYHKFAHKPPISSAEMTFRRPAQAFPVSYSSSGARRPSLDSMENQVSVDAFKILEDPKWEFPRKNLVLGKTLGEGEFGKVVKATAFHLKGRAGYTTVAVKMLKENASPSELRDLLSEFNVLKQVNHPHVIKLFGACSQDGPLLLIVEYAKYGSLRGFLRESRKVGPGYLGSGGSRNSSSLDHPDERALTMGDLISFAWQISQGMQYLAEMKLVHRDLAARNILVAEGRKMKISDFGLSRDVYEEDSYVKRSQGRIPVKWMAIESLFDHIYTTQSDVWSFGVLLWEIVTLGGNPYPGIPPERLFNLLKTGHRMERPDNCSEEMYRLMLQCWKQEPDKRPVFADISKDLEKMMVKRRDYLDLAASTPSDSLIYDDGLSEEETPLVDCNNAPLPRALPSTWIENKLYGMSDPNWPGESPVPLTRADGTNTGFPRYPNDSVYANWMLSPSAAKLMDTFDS

For the molecule `NS(=O)(=O)c1ccc(N/N=C2\C(=O)Nc3cccc(CCc4ccncc4)c32)cc1`, the inhibition in [1] was 29.1%; in [2], -0.73%; in [3] it was 5.76%; in assay [4], 3%; in assay [5], 9.09%; in assay [6] it was 3.83%. Further, the inhibition in assay [7] was 9.5%; in [8], 1.9%; in [9], 1.2%; in [10], 0.03%; in assay [11], -2.6%; in [12] it was -0.23%. Also, the inhibition was determined as 4.92% in assay [13]; 0.8% in assay [14]; 3.33% in [15]; 12.8% in assay [16]; 14.7% in assay [17]; 0.97% in [18]. Moreover, the inhibition in [19] came out at 1.34%; in assay [20], 6.26%.

As to `CS(=O)(=O)CCNCc1ccoc1-c1ccc2ncnc(Nc3ccc(OCc4ccccc4)cc3)c2c1`, the inhibition in [1] was 9.63%; in assay [2] it was 1.78%; in assay [3], -1.8%; in assay [4] it was 0.39%; in assay [5] it was 2%; in assay [6], 3.56%. In addition, the inhibition in assay [7] is 4.6%; in [8] it was -1.68%; in assay [9] it was -0.79%; in [10], -2.93%; in assay [11] it was 0.23%; in [12] it was 0.03%. Also, the inhibition in assay [13] came out at 3.04%; in [14] it was 1.86%; in [15], 4.86%; in assay [16] it was 1.08%; in assay [17] it was 5.74%; in [18], 0.06%. Besides, the values for the inhibition in [19] and in assay [20] were 0.6% and 1.31%, respectively.

On to `CC1=C(C(=O)Nc2ccc3[nH]nc(C)c3c2)C(c2ccc(C(F)(F)F)cc2)CC(=O)N1` (stereo not given), for which the inhibition in assay [1] is 38.1%; in [2], 5.1%; in [3] it was 23.9%; in assay [4], 4.15%; in assay [5] it was 17.6%; in assay [6], 1.6%. The inhibition is 22.7% in assay [7]; 0.76% in [8]; -1.98% in [9]; -4.6% in [10]; -0.48% in [11]; 4.4% in [12]. The inhibition in assay [13] was found to be 8.29%; in assay [14], 1.71%; in [15], 6.96%; in [16], 6.09%; in [17] it was 31.3%; in [18], 3.49%. In addition, the figures for the inhibition in [19] and in [20] were 27.4% and 4.41%, respectively.

With `COc1c(C(N)=O)cc(-c2ccc(Cl)cc2)cc1-c1ccc(S(N)(=O)=O)cc1`, the inhibition in [1] came out at 7.43%; in [2], 6.88%; in assay [3], 6.97%; in [4], 12.2%; in [5] it was 14.6%; in [6], 10.9%. Besides, the inhibition in [7] is 14.6%; in [8] it was -1.8%; in assay [9], -2.15%; in [10], 1.78%; in assay [11], 4.05%; in [12] it was 7.49%. Further, the inhibition worked out at 3.79% in assay [13]; 5.29% in [14]; 7.54% in [15]; 2.66% in assay [16]; 3.9% in assay [17]; 1.22% in assay [18]. Moreover, the inhibition in assay [19] amounted to 3.03%; in [20] it was 4.76%.

With `CC1(C)CC(n2cnc(-c3ccc(F)cc3)c2-c2ccnc(N)n2)CC(C)(C)N1`, the inhibition is 1.67% in assay [1]; 2.97% in [2]; 5.62% in [3]; 5.01% in [4]; 7.73% in assay [5]; -1.43% in assay [6]. For the same molecule, the inhibition in assay [7] is 5.26%; in assay [8], 0.52%; in assay [9], -1.76%; in assay [10], -1.03%; in assay [11], 0.92%; in assay [12], 1.41%. Besides, the inhibition in assay [13] was -0.41%; in assay [14] it was 1.61%; in assay [15] it was 3.96%; in assay [16] it was -0.43%; in assay [17], -1.61%; in assay [18], -0.24%. For the same molecule, the inhibition is 0.43% in assay [19] and 6.46% in [20].

For the molecule `O=C(O[C@H]1CN[C@H](C#Cc2cc3ncnc(Nc4ccc5c(ccn5Cc5cc(F)ccc5F)c4)c3s2)C1)N1CCOCC1`, the inhibition in assay [1] is 19.6%; in assay [2], -0.04%; in [3], 7.89%; in assay [4], 5.19%; in assay [5], 6.27%; in [6] it was 0.52%. Moreover, the inhibition is 8.86% in assay [7]; -2.61% in [8]; -3.38% in assay [9]; -0.55% in assay [10]; 0.11% in assay [11]; 4.74% in assay [12]. Also, the inhibition in [13] stood at 7.34%; in [14] it was 3.18%; in [15], 10.8%; in [16] it was 2.48%; in [17], 1.5%; in assay [18], 0.66%. In addition, the figures for the inhibition in [19] and in [20] were 0.98% and 1.93%, respectively.
